The results in this text go back to PubChem BioAssay (EPA / NIEHS).

Records with an inconclusive call do not appear. Calls of active or inactive are those of the source. Rule for the calls: active = hit-call score of the fitted dose curve at least 0.9, where 1 is the maximum; inconclusive = response in the unintended direction; inactive = score below 0.9.

Read-out in this assay: ABC Transporter (ABCB11), ABCB11 (gene 8647)
The assay is described as follows: CLD_ABCB11_48hr: CellzDirect (CLD) Gene Expression Assay for ABC Transporter (ABCB11) at 48 hours (AID 2283697). Here is the method: CLD_48hr is a cell-based, multiplexed-readout assay that uses hepatocyte, a human liver primary cell, with measurements taken at 48 hours after chemical dosing in a 96-well plate.CLD_ABCB11_48hr is one of 16 assay component(s) measured or calculated from the CLD_48hr assay. It is designed to make measurements of mRNA induction, a form of inducible reporter, as detected with chemiluminescence signals by Quantitative Nuclease Protection Assay (qNPA) technology.Data from the assay component CLD_ABCB11_48hr was analyzed at the endpoint, CLD_ABCB11_48hr, in the positive analysis fitting direction relative to DMSO as the negative control and baseline of activity. Using a type of inducible reporter, gain-of-signal activity can be used to understand changes in the reporter gene as they relate to the gene ABCB11. Furthermore, this assay endpoint can be referred to as a primary readout. To generalize the intended target to other relatable targets, this assay endpoint is annotated to the transporter intended target family, where subfamily is ABC transporter.
Human hepatocyte cultures were treated daily for two consecutive days with fresh dosing solutions containing appropriate concentrations of the 320 ToxCast chemicals (chemical identities were blinded to CellzDirect and other ToxCast collaborators), vehicle control (0.2% DMSO), and positive control inducers as summarized in Table 1. Due to the large number of treatment groups and chemicals examined, the ToxCast chemicals were divided into two groups (spanning two independent cultures of hepatocytes from separate donor preparations (Hu778: ToxCast plates 1 and 2; Hu776: ToxCast plates 3 and 4). Each preparation of human hepatocyte cultures was treated with respective vehicle control, medium only control, set of six positive controls/reference chemicals for the five hepatic receptor pathways, and a subset of eight of the ToxCast chemicals (indoxacarb, pyrithiobac-sodium, norflurazon, cyhalofop-butyl, methomyl, thiram, acetochlor, and propiconazole). These replicate data, coupled with internal replicates designed within the blinded ToxCast chemical library, provided additional data to evaluate interindividual differences between hepatocyte preparations and their potential impact on chemical profiles.Cell morphology and integrity were evaluated using phase-contrast microscopy as an indicator of hepatocyte cell health (Tyson & Green, 1987). Cultures for each treatment group (i.e., media, vehicle [0.2% DMSO], positive control inducers [multiple concentrations], and the ToxCast chemicals [multiple concentrations]) were observed and cell morphology was assessed relative to vehicle control cultures at each harvest time point (0, 6, 24, or 48 h). […] Images were evaluated at the conclusion of the study to assess changes in cell integrity and account for the effects of chemical exposure on uncharacteristic changes in concentration-dependent gene expression profiles. The results from these determinations of apparent cytotoxicity were annotated (yes/no) alongside the corresponding qNPA data for reference.At the conclusion of each treatment period, hepatocyte cultures (96-well) were washed with 1 volume of HBSS, lysed by addition of 25 ul ArrayPlate lysis buffer (HTG, Tucson, AZ), and 70 ul/well of Denaturation Oil, denatured by incubation at 95C for 10 min, and frozen at approximately -70C until analysis by nuclease protection assay (qNPA) (Roberts et al., 2007). For qNPA analysis, cell lysates were thawed at 50C for approximately 30 min, qNPA probes were added, and samples were incubated at 95C for 10 min to begin the detection process by denaturing the target RNA, dissociating the duplexes and secondary structure hybridization. At the conclusion of the hybridization period, S1 nuclease reagent was added to each sample to digest all nonprotected nucleotides at 50C for 60-90 min. […]
On to `CCOC(=O)C(C)Oc1ccc(Oc2cnc3cc(Cl)ccc3n2)cc1` (stereo unspecified), for which the compound was classed as inactive.

`COCCO`: the compound was called inactive.

Regarding `CCCN(CCC)C(=O)SCC`, the compound was called inactive.

Regarding `CCCCCOC(=O)COc1cc(N2C(=O)C3=C(CCCC3)C2=O)c(F)cc1Cl`, the call was inactive.

As for `c1ccc(Nc2ccccc2)cc1`, the call was inactive.

For `CCNc1nc(N)nc(Cl)n1`, the compound was classed as inactive.

For `CCOC(=O)[C@H](C)Oc1ccc(Oc2nc3ccc(Cl)cc3o2)cc1`, the result was inactive.

Regarding `OB(O)O`, the outcome was inactive.

As for `CCCCC(CC)COC(=O)c1ccccc1C(=O)O` (stereo unspecified), the compound was classed as inactive.

By AC50 is commonly meant the concentration at which the activity in the assay is half-maximal. For `N#CSCSc1nc2ccccc2s1`, the AC50 was 34.1 µM (active).

Turning to `CC1(C)C(C=C(Cl)Cl)C1C(=O)OCc1cccc(Oc2ccccc2)c1` (stereo unspecified), the compound was classed as inactive.

As for `COC(=O)c1c(Cl)nn(C)c1S(=O)(=O)NC(=O)Nc1nc(OC)cc(OC)n1`, the compound was called inactive.

As to `CCCOC(=O)c1ccc(C(=O)OCCC)nc1`, the compound was classed as inactive.

With `CCC(C)OC(=O)N1CCCCC1CCO` (stereo unspecified), the outcome was inactive.

For `O=C(Nc1ccc([N+](=O)[O-])cc1Cl)c1cc(Cl)ccc1O`, the outcome was inactive.

For the compound `C#CCOC(=O)[C@@H](C)Oc1ccc(Oc2ncc(Cl)cc2F)cc1`, the outcome was inactive.
